Several values for one entry are separate records, joined by “and”; a condition that tells them apart may be missing. Identical values can stand only once. Results filed as inconclusive are left out. Activity calls are given as the source filed them.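 Rule for the calls, unless noted: active = binding below the plate cutoff, the plate median minus 3 SD, with a reading above zero; inconclusive = below the plate cutoff but reading exactly zero; inactive = the rest.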
What was measured:
[1] = yeast TOR pathway RPL19A-GFP modulators, primary screen, cell-based, S. cerevisiae, multiplex flow cytometry (AID 1862; in the data active = percent of DMSO control GFP below about 86%;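 note: lower values mimic rapamycin by blocking the RPL19A rise seen in DMSO cells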); conditions: S. cerevisiae RPL19A-GFP strain, flow cytometry fluorescence, 3 h; at 10 µM; stronger effect = lower value
[2] = modulators of MEP2-GFP levels in yeast, primary screen, S. cerevisiae, multiplex flow cytometry (AID 1867;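 active = GFP response, as percent of the DMSO control, above the screen-wide mean plus 3 SD, about 139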;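 note: median GFP channel fluorescence of barcode-gated MEP2-GFP cells measured by flow cytometry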); conditions: S. cerevisiae MEP2-GFP strain, 3 h, at 10 µM, stronger effect = higher value, 100% means same as DMSO wells
[3] = modulators of CIT2-GFP expression in yeast, primary screen, S. cerevisiae, GFP fusion, multiplex flow cytometry (AID 1870;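 active = percent response above a set limit, the screen-wide mean plus 3 SD, cut at about 130% in these data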;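 note: barcoded CIT2-GFP strain pooled with four other GFP strains with rapamycin as positive control; median GFP fluorescence per well over plate mean of DMSO wells so 100% = DMSO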); conditions: 3 h, at 10 µM, stronger effect = higher value
[4] = modulators of LAP4-GFP expression in yeast, primary screen, S. cerevisiae, multiplex flow cytometry (AID 1873;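 active = GFP signal, as percent of the solvent control, above the screen mean plus 3 SD, about 149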); conditions: 3 h, at 10 µM, stronger effect = higher value
[5] = modulators of AGP1-GFP expression in yeast TOR pathway, primary screen, cell-based, multiplex flow cytometry, S. cerevisiae (AID 1887;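 active = GFP signal above the screen-wide mean plus 3 SD, that is over about 124.5% of the solvent control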;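 note: AGP1-GFP fusion strain of S. cerevisiae within a five-strain barcoded multiplex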); conditions: 3 h, at 10 µM, stronger effect = higher value
[6] = inhibitors of CD8+ T cell-vesicle binding, pilot screen, LFA-1/ICAM-1 modulator project, MLPCN validation set, flow cytometry (AID 2523;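 active = response below a set limit, under 55% cells CD8-positive and vesicle-bound, and CD8 cells' 90th-percentile brightness under 279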;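 for vesicle binding response: mean PE anti-B7-1 fluorescence of CD8+ cells relative to row control; 100% = QL9-loaded vesicles with DMSO vehicle in the same plate row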); conditions: 2C mouse CD8+ T cells, at 7 µM, stronger effect = lower value; double positive events: measured here: CD8+/vesicle+ event percentage
[7] = target: Integrin beta-1 (Homo sapiens) + Integrin alpha-4 (Homo sapiens) (UniProt P13612+P05556); test: inhibition of HUTS-21 binding to VLA-4, pilot screen, VLA-4 allosteric modulator project, U937 cells, HUTS-21 mAb, flow cytometry, validation set (AID 2674;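 active = inhibition above 50%, about 3 SD of the validation set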;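 note: antibody binding induced by the VLA-4 ligand LDV present at three times its Kd; 0% = LDV ligand with antibody and no compound and 100% = antibody without LDV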); conditions: HUTS-21 LIBS mAb binding, at 6.7 µM, stronger effect = higher value, binding induced by LDV ligand
[8] = superoxide lowering in aged yeast cells, pilot screen, validation compound set (AID 2706;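 active = superoxide response below 65% of plate, a cut near 3 SD across the whole screen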;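 note: yeast exposed to compound for one week at 30 degrees C before staining; 100% = mean of all compound wells on the same plate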); conditions: S. cerevisiae aging, superoxide DHE fluorescence; at 10 µM; stronger effect = lower value
[9] = target: Beta-adrenergic receptor kinase 1 (Homo sapiens) (UniProt P25098); test: GRK2 binders displacing RNA aptamer, biochemical, validation, human GRK2, bead flow cytometry (AID 488806;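 active = aptamer binding inhibition above 30%, about 3 SD of noise from non-fluorescent compounds; inactive = inhibition at or below 30%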); conditions: bead-bound GRK2, FAM-aptamer displacement, at 10 µM, stronger effect = higher value
[10] = target: Beta-2 adrenergic receptor (Homo sapiens) (UniProt P07550); test: beta2AR agonists driving receptor internalization, pilot screen, cell-based, FAP fluorogen, flow cytometry, validation set (AID 504459;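 active = percent response above 42, roughly 3 SD of non-fluorescent test compounds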;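 note: agonist-driven loss of surface beta2AR via internalization measured by FAP dye flow cytometry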); conditions: Am2.2-beta2AR cells, FAP surface receptor flow cytometry; at 10 µM; stronger effect = higher value
[11] = target: AP-2 complex subunit beta (Homo sapiens) (UniProt P63010); test: inhibitors of arrestin peptide binding to AP2, pilot screen, biochemical, validation set, GST-AP2 beads, flow cytometry (AID 504541;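 active = inhibition above 54%, about 3 SD of non-fluorescent compounds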;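 note: AP2 carries R879A mutation and is captured from E. coli lysate; bead-bound FITC arrestin peptide fluorescence measuring arrestin peptide binding to AP2; 0% = DMSO wells and 100% = excess unlabeled arrestin peptide control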); conditions: FITC arrestin peptide, at 10 µM, stronger effect = higher value, AP2 beta2 appendage fragment, R879A mutant
[12] = yeast V-ATPase proton transport modulators, S. cerevisiae, pHLuorin, HTS validation (AID 504600; in the data active = response above about 15%;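 note: plate controls were DMSO for no effect and reference compound for full effect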); conditions: S. cerevisiae pHLuorin cytosolic pH, at 10 µM, stronger effect = higher value
[13] = system: anti-desmoglein-3 scFv antibody binding to human DSG3; test: inhibitors of anti-DSG3 scFv binding to DSG3, pilot screen, biochemical, validation compound set, bead-based, flow cytometry (AID 588368); conditions: Protein G beads, DSG3-Fc, scFv-GFP binding, at 10 µM, stronger effect = lower value;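 note: signal is the median channel fluorescence of bead-bound GFP antibody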
[14] = inhibitors of fungal efflux pumps CDR1, CDR2, MDR1, pilot screen, validation compound set, multiplex, phenotypic (AID 588506;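 active = efflux inhibition above 0.42, the validation set average plus 4 SD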;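 note: Nile Red retained in cells so higher fluorescence means more efflux inhibition; 0 = negative control wells and 1 = enniatin B 25 µM full block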); conditions: S. cerevisiae pump-expressing triplex, Nile Red efflux flow cytometry; at 10 µM; stronger effect = higher value; the pumps come from Candida albicans
[15] = target: ATP-binding cassette sub-family B member 6 (Homo sapiens) (UniProt Q9NP58); test: ABCB6 transporter inhibitors, pilot screen, K562-ABCB6 cells, flow cytometry, validation set (AID 588550;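 active = inhibition above the screen-wide mean plus 3 SD, about 51%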;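 note: 0% = DMSO wells and 100% = benzethonium chloride 70 µM positive control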); conditions: K562-ABCB6 porphyrin accumulation, 1 h, at 10 µM, stronger effect = higher value
[16] = promoters of myeloid differentiation in arrested cells, primary screen, cell-based, GFP/MAC1 double positive, flow cytometry, validation set (AID 588685;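 active = differentiation response of at least 50%, scaled between solvent and reference control, from cells with both markers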;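 note: compound exposure lasts four days before antibody staining and flow analysis; 0% = DMSO wells and 100% = 5 µM fulvestrant positive control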); conditions: ER-HoxA9 marrow cells, stronger effect = higher value, normalized: vehicle 0, fulvestrant 100

Sequence of Integrin beta-1 (Homo sapiens) + Integrin alpha-4 (Homo sapiens) (P05556 whole entry, looked up): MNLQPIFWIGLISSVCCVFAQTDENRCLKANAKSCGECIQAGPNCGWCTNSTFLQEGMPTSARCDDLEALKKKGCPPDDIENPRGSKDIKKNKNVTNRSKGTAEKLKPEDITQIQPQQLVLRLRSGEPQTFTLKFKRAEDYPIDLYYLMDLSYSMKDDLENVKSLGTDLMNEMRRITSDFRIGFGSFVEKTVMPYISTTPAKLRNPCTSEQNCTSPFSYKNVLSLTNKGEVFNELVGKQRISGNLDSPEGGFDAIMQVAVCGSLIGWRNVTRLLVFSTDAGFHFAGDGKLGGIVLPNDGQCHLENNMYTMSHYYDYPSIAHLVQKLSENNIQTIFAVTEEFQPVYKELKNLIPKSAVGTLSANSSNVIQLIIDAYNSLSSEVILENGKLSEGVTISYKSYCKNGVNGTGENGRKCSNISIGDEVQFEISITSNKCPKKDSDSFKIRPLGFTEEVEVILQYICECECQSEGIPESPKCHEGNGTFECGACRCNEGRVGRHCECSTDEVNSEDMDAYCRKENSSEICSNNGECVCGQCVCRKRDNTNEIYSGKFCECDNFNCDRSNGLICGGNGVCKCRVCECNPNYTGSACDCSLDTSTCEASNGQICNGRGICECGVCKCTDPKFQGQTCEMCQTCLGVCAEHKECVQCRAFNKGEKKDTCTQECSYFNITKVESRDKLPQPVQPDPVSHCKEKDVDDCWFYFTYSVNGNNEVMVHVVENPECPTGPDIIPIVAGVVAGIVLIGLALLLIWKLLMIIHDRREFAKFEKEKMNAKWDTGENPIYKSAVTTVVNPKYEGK
Sequence of Integrin beta-1 (Homo sapiens) + Integrin alpha-4 (Homo sapiens) (P13612 whole entry, looked up): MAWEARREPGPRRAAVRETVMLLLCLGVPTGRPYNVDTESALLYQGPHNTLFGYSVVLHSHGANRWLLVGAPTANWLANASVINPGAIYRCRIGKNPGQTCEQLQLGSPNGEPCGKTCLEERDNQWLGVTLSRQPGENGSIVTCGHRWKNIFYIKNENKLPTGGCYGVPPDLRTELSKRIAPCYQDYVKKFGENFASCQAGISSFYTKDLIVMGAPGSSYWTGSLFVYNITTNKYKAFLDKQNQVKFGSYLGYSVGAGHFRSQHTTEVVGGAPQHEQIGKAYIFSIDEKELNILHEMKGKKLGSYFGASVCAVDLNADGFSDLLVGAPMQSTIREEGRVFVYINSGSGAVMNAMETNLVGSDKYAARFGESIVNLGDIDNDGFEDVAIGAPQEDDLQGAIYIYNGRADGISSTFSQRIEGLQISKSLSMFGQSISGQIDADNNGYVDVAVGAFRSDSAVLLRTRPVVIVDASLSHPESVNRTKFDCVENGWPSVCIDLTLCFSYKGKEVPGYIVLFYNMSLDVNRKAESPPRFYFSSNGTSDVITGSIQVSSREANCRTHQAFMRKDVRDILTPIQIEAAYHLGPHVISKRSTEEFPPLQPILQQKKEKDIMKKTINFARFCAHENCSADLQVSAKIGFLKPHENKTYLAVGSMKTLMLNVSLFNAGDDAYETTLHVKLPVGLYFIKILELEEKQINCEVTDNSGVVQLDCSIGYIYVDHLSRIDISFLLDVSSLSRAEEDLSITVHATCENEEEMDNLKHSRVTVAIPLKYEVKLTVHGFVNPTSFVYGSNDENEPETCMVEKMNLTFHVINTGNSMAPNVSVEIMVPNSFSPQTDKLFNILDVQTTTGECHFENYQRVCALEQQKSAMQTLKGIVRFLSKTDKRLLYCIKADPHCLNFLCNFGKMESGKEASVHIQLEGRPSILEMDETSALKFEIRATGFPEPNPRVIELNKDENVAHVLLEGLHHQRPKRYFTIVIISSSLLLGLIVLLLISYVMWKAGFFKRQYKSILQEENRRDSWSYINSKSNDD
Sequence of ATP-binding cassette sub-family B member 6 (Homo sapiens) (Q9NP58 whole entry, looked up): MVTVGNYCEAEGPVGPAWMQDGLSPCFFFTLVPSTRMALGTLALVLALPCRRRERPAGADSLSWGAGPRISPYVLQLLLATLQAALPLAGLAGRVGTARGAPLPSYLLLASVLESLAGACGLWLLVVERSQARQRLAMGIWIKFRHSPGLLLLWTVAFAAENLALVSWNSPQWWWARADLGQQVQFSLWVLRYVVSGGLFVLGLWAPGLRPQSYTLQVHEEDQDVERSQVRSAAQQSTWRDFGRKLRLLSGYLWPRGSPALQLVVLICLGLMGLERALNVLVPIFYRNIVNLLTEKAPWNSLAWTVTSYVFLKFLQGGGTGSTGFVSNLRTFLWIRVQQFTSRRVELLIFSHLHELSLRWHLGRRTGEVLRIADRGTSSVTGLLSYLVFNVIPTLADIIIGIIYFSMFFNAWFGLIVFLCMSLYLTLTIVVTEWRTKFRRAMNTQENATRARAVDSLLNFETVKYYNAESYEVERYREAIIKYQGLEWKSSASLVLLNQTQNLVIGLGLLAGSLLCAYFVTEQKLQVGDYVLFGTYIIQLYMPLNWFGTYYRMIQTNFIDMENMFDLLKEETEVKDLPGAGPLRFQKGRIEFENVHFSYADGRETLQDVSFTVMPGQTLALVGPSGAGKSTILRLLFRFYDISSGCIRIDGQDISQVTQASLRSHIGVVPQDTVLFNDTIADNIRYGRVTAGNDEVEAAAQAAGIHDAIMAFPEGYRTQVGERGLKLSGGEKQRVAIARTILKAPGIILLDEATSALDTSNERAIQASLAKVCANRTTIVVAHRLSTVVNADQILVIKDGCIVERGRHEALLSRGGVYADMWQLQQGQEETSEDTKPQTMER
Sequence of AP-2 complex subunit beta (Homo sapiens) (P63010 whole entry, looked up, the tested form may be a part, one chain of several): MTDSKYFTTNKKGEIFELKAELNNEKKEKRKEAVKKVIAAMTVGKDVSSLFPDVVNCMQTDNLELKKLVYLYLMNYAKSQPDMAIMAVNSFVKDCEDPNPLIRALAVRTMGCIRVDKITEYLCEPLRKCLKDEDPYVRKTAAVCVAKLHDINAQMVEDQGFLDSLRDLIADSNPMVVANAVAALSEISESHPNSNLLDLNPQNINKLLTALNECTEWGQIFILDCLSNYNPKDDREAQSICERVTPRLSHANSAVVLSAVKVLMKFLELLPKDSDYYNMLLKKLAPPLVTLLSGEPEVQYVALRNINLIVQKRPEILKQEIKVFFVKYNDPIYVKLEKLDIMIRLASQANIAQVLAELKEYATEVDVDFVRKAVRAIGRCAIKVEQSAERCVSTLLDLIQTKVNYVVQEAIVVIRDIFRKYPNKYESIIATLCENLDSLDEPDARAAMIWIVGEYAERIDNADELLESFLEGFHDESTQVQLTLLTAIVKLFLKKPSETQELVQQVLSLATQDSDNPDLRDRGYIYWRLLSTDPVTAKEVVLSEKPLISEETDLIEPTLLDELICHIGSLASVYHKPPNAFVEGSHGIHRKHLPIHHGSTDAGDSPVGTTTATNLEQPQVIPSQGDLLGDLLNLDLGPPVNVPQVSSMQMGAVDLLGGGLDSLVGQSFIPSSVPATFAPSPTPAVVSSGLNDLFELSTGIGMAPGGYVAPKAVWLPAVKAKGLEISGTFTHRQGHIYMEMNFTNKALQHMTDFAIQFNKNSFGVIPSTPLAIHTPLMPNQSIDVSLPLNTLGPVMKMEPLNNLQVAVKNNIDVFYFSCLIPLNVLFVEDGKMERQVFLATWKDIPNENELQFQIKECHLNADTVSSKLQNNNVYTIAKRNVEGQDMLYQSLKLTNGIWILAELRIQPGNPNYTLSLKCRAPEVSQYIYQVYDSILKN
Sequence of Beta-2 adrenergic receptor (Homo sapiens) (P07550 whole entry, looked up): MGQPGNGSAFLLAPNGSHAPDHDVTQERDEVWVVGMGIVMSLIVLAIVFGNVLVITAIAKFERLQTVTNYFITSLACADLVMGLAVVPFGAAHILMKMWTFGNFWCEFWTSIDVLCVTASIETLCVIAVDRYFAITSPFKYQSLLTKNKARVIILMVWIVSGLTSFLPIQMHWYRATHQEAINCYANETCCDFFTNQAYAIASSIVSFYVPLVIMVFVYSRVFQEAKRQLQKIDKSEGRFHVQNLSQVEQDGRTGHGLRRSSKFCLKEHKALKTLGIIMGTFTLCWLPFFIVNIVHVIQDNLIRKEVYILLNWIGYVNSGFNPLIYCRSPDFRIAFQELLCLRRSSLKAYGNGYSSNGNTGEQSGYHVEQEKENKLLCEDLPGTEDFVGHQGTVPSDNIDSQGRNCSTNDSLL
Sequence of Beta-adrenergic receptor kinase 1 (Homo sapiens) (P25098 whole entry, looked up): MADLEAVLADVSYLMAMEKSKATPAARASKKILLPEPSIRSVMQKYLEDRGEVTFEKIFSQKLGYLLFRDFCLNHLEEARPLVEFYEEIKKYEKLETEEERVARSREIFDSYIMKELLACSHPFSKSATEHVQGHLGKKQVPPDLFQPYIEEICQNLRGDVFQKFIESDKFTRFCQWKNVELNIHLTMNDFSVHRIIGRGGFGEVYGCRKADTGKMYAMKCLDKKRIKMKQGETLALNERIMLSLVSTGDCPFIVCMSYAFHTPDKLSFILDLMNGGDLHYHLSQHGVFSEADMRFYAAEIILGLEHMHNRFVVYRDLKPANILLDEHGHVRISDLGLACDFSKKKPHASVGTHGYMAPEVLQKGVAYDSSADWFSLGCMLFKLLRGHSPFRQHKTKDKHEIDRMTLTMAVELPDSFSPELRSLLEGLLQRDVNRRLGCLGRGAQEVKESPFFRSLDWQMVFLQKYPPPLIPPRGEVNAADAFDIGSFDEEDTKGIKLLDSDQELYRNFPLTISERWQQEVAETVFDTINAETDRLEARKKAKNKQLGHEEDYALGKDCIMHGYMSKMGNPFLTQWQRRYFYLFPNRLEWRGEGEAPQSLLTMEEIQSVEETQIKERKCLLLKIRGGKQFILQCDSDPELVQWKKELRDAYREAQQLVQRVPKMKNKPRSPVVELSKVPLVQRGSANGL

CCNC(=O)C12CCC(C)(C(=O)O1)C2(C)C (stereo not drawn)
inactive: percent of DMSO control GFP [1] 105% | GFP response vs DMSO [2] 102% | percent response of DMSO control [3] 102% | GFP response vs DMSO [4] 95.8% | GFP response, % of DMSO [5] 101% | vesicle binding response [6] 120% | inhibition [7] 8.28% | superoxide response (% of plate) [8] 105% | aptamer binding inhibition [9] 2% | response [10] 6.09% | inhibition [11] 6.39% | response [12] 2.81% | binding (% of control) [13] 95.7% | efflux inhibition (fraction of control) [14] -0.54 | inhibition [15] 7% | differentiation response [16] 1.17%
60.6%: double positive events [6]

CC(C)C(=O)Nc1c(O)c2ccccc2[nH]c1=O
active: GFP response vs DMSO [4] 151%
inactive: percent of DMSO control GFP [1] 95.6% | GFP response vs DMSO [2] 91.9% | percent response of DMSO control [3] 93.9% | GFP response, % of DMSO [5] 96.6% | vesicle binding response [6] 220% | inhibition [7] 6.4% | superoxide response (% of plate) [8] 111% | aptamer binding inhibition [9] 0% | response [10] 7.52% | inhibition [11] -0.19% | response [12] -4.44% | binding (% of control) [13] 96.6% | efflux inhibition (fraction of control) [14] 0.15 | inhibition [15] 11% | differentiation response [16] -4%
62%: double positive events [6]

Cc1c2c(nc3c(C)cccc13)OC(C)C2 (stereo not drawn)
inactive: percent of DMSO control GFP [1] 105% | GFP response vs DMSO [2] 100% | percent response of DMSO control [3] 112% | GFP response vs DMSO [4] 97.3% | GFP response, % of DMSO [5] 103% | inhibition [7] -3.57% | superoxide response (% of plate) [8] 99.9% | aptamer binding inhibition [9] -2% | response [10] -11.5% | inhibition [11] 2.14% | response [12] 3.8% | binding (% of control) [13] 97.6% | efflux inhibition (fraction of control) [14] 0.11 | inhibition [15] 3% | differentiation response [16] -9.53%
active: vesicle binding response [6] 31.8%
52%: double positive events [6]

NCCc1cnc[nH]1
active: response [12] 25.1% and 47.3%
inactive: percent of DMSO control GFP [1] 89.8% and 102% | GFP response vs DMSO [2] 129% and 104% | percent response of DMSO control [3] 101% and 102% | GFP response vs DMSO [4] 78.7% and 113% | GFP response, % of DMSO [5] 84.5% and 117% | vesicle binding response [6] 192% and 166% | inhibition [7] -33.3% and -35.2% | superoxide response (% of plate) [8] 105% and 109% | aptamer binding inhibition [9] 3% and 0% | response [10] -15.1% and -30.5% | inhibition [11] -4.51% and -1.77% | binding (% of control) [13] 105% and 106% | efflux inhibition (fraction of control) [14] 0.09 and 0.04 | inhibition [15] 5% and -3% | differentiation response [16] -5.73% and -4.99%
55.6% and 61.9%: double positive events [6]

COc1ccc2c(c1OC)C(=O)N1C2SC[C@H]1C(=O)NC1CC(C)(C)NC(C)(C)C1 (stereo partly drawn)
active: vesicle binding response [6] 17.2%
48.3%: double positive events [6]
inactive: percent of DMSO control GFP [1] 99.8% | GFP response vs DMSO [2] 133% | percent response of DMSO control [3] 111% | GFP response vs DMSO [4] 84.7% | GFP response, % of DMSO [5] 93.1% | inhibition [7] 1.61% | superoxide response (% of plate) [8] 91.6% | aptamer binding inhibition [9] 6% | response [10] 3.43% | inhibition [11] 39.2% | response [12] -0.76% | binding (% of control) [13] 103% | efflux inhibition (fraction of control) [14] 0.09 | inhibition [15] 1% | differentiation response [16] 30.3%

CN(C)C(=O)Oc1ccc[n+](C)c1
inactive: percent of DMSO control GFP [1] 102% | GFP response vs DMSO [2] 106% | percent response of DMSO control [3] 94.2% | GFP response vs DMSO [4] 94.7% | GFP response, % of DMSO [5] 95.9% | vesicle binding response [6] 1200% | inhibition [7] 0.58% | superoxide response (% of plate) [8] 104% | aptamer binding inhibition [9] 4% | response [10] 0.34% | inhibition [11] 16.8% | response [12] -1.45% | binding (% of control) [13] 103% | efflux inhibition (fraction of control) [14] -0.1 | inhibition [15] 13% | differentiation response [16] -1.71%
62.3%: double positive events [6]

Cc1cc(-c2nn(-c3ccccc3F)cc2CN2CCCC(O)C2)c(C)s1 (stereo not drawn)
56.6%: double positive events [6]
inactive: percent of DMSO control GFP [1] 97.6% | GFP response vs DMSO [2] 101% | percent response of DMSO control [3] 97.7% | GFP response vs DMSO [4] 117% | GFP response, % of DMSO [5] 107% | vesicle binding response [6] 148% | inhibition [7] 5.69% | superoxide response (% of plate) [8] 84.2% | aptamer binding inhibition [9] -2% | response [10] -40.3% | inhibition [11] -12.6% | response [12] -5.22% | binding (% of control) [13] 103% | efflux inhibition (fraction of control) [14] -0.04 | inhibition [15] 0% | differentiation response [16] -13.9%

CC1(C)O[C@@H]2C[C@H]3[C@@H]4C[C@H](F)C5=CC(=O)C=C[C@]5(C)[C@@]4(F)[C@@H](O)C[C@]3(C)[C@]2(C(=O)CO)O1
inactive: percent of DMSO control GFP [1] 102% | GFP response vs DMSO [2] 102% | percent response of DMSO control [3] 105% | GFP response vs DMSO [4] 102% | GFP response, % of DMSO [5] 111% | vesicle binding response [6] 113% | inhibition [7] -5.11% | superoxide response (% of plate) [8] 103% | aptamer binding inhibition [9] 1% | response [10] 6.68% | inhibition [11] -10.8% | response [12] 0.85% | binding (% of control) [13] 104% | efflux inhibition (fraction of control) [14] -0.025 | inhibition [15] 19% | differentiation response [16] -8.96%
57.8%: double positive events [6]

O=C(COc1ccc2c(-c3ccccc3)cc(=O)oc2c1)NCc1cccs1
64.6%: double positive events [6]
inactive: percent of DMSO control GFP [1] 97.5% | GFP response vs DMSO [2] 96.6% | percent response of DMSO control [3] 85.4% | GFP response vs DMSO [4] 102% | GFP response, % of DMSO [5] 102% | vesicle binding response [6] 214% | inhibition [7] -3.67% | superoxide response (% of plate) [8] 92.2% | aptamer binding inhibition [9] -2% | response [10] -25.8% | inhibition [11] 26.5% | response [12] -7% | binding (% of control) [13] 102% | efflux inhibition (fraction of control) [14] 0.12 | inhibition [15] 14% | differentiation response [16] 6.83%

Source: PubChem BioAssay
